Screens: PubChem, The Scripps Research Institute Molecular Screening Center
hcDAF12 agonist – activators of H. contortus DAF-12 nuclear receptor; HEK293 hcDAF-12 lit1-tk-luc reporter, luminescence; 0% DMSO, 100% Δ7-dafachronic acid; activation, % at 6.8 µM; AID 652067; 370,000 tested, 1.4% active;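 active = activation above the mean of all tested compounds plus 3 SD, cut at about 5.5% in these data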;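 also: 100% = response to 3 µM Δ7-dafachronic acid high control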
ssDAF-12 act – S. stercoralis DAF-12 activation, primary screen | HEK293 ssDAF-12/GRIP1 lit1-tk-luc reporter, luminescence; % of 3 µM dafachronic acid response | activation, % at 6.8 µM | 370,000 tested, 1% active;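 active = activation above the mean over all tested compounds plus 3 SD, cut at about 0.9% in these data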;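 also: 0% = DMSO-only wells and 100% = 3 µM delta7-dafachronic acid wells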
SMARCA2 activ – activators of SMARCA2 function. MG213 cells, MMTV-luciferase reporter, dexamethasone, overnight. activation, % at 9.1 µM. 370,000 tested, 1% active. AID 652017; in the data active = activation above about 7.8%;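 also: 0% = vehicle wells and 100% = reference activator wells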
hgDAF-12 ag – activates the H. glycines DAF-12 receptor ligand-binding domain; HEK293 GAL4-hgDAF12 UAS-luciferase reporter, agonist luminescence; normalized to butyrate control; AID 687014; activation, % at 6.8 µM; 370,000 tested, 1.8% active;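 active = activation above a cutoff set at the mean of all screened compounds plus 3 SD, cut at about 10% in these data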;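 also: 0% = DMSO wells and 100% = sodium butyrate wells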
DAX1 StAR inh – inhibitors of DAX1 repression of SF-1 activated StAR promoter; HEK293T StAR-luciferase reporter, SF-1/DAX-1 repression relief; inhibition, % at 6.8 µM; 370,000 tested, 1.1% active; AID 652010;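 active = inhibition above the mean over all tested compounds plus 3 SD, cut at about 3.6% in these data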;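 also: 0% = DAX-1 cells with DMSO and 100% = cells lacking DAX-1 with DMSO; higher inhibition means more luminescence from relief of DAX-1 repression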
LXR ag – LXR-beta agonism as hcDAF-12 counter-screen. HEK293 Gal4-LXR tk-luc reporter, luminescence, 24 h; normalized: DMSO 0%, positive control 100%. 3,400 tested, under 10 active. AID 743027. shares compounds with hcDAF12 agonist. activation, % at 6.8 µM;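 active = mean percent activation of the reporter above a cutoff set as the average over tested compounds plus their standard deviation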
Target sequence (P55055 whole entry, looked up, the tested form may be a part): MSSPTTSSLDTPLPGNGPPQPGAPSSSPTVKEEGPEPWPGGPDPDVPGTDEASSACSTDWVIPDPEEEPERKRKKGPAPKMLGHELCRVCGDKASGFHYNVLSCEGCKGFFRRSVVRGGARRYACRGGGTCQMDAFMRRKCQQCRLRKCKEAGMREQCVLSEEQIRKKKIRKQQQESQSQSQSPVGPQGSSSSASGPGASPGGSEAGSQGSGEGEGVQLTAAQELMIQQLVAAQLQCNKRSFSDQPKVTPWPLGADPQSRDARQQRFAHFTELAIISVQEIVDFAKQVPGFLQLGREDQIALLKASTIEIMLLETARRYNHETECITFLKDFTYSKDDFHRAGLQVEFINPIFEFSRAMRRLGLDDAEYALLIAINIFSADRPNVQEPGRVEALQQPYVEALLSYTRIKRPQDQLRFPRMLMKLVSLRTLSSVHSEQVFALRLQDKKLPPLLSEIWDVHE
hcDAF12 ag – hcDAF-12 agonism, confirmation assay | activation, % at 6.8 µM | HEK293 hcDAF-12 lit1-tk-luc reporter, luminescence; % of Δ7-dafachronic acid response | shares compounds with hcDAF12 agonist | 3,400 tested, 61% active;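 active = mean activation across triplicate tests above the threshold derived from the earlier primary screen, cut at about 5.5% in these data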;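 also: 0% = DMSO only wells and 100% = 3 µM Δ7-dafachronic acid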
hgDAF12 conf – hgDAF-12 agonism, confirmation assay; HEK293 GAL4-hgDAF12 luciferase reporter, agonist mode; percent of butyrate response; activation, % at 6.8 µM; AID 743050; shares compounds with hgDAF-12 ag; 3,300 tested, 80% active;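 active = mean activation over triplicate wells above the hit cutoff derived from the earlier primary screen, cut at about 11% in these data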;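 also: 0% = DMSO low control and 100% = 2 mM sodium butyrate high control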
LXR ag 2 – counter-screen for DAF-12 agonists: agonists of human LXR-beta; shares compounds with hgDAF-12 ag; HEK293 Gal4-LXR luciferase reporter, 24 h; activation, % at 6.8 µM; 3,300 tested, under 10 active; AID 743051;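 active = mean activation of the triplicate above a set limit carried over from the primary screen, none filed active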
* marks the source's active call; other numbers are inactive results. Only some compounds are listed: those with a hit (about 4.2% of all), similar ones and a draw of the others.

Cc1ccc(-c2nc3ccsc3c(=O)[nH]2)cc1 was read as hcDAF12 agonist 12*, ssDAF-12 act 1.4*, SMARCA2 activ 1, hgDAF-12 ag 22*, DAX1 StAR inh 3.7*, LXR ag 1, hcDAF12 ag 14*, hgDAF12 conf 15* and LXR ag 2 1.
For CCC(C)c1ccc(OCc2ccc(C(=O)O)o2)cc1 (stereo unspecified) the results were hcDAF12 agonist 10*, ssDAF-12 act 1, SMARCA2 activ 2, hgDAF-12 ag 15*, DAX1 StAR inh 3, LXR ag 1, hcDAF12 ag 8.7*, hgDAF12 conf 22* and LXR ag 2 1.
Screening COC(=O)c1cc(-c2ccc(Oc3ccccc3)cc2)c(=O)n2c1CCC2 returned hcDAF12 agonist -2, ssDAF-12 act -2, SMARCA2 activ 0, hgDAF-12 ag -3 and DAX1 StAR inh -1.
CN(CCO)c1cccc2c1S(=O)(=O)N(Cc1cn(Cc3ccc(F)cc3)nn1)Cc1ccccc1O2 was read as hcDAF12 agonist -3, ssDAF-12 act -1, SMARCA2 activ -1, hgDAF-12 ag -2 and DAX1 StAR inh -1.
`Cc1ccc(S(=O)(=O)/N=C(/NC(=S)Nc2ccccc2)c2ccccc2)cc1` gave hcDAF12 agonist 14*, ssDAF-12 act 2.6*, SMARCA2 activ 2, hgDAF-12 ag 28*, DAX1 StAR inh 3, LXR ag 1, hcDAF12 ag 5, hgDAF12 conf 20* and LXR ag 2 1.
For Cc1ccc(-c2cc(-c3nnc(SCc4cccc5ccccc45)n3N)[nH]n2)cc1 the results were hcDAF12 agonist -5, ssDAF-12 act -2, SMARCA2 activ -6, hgDAF-12 ag -2 and DAX1 StAR inh -1.
For Cc1ccc(NC(=O)c2ccc(Cl)nc2)cc1 the results were hcDAF12 agonist 8.7*, ssDAF-12 act 1.4*, SMARCA2 activ 1, hgDAF-12 ag 14*, DAX1 StAR inh 2, LXR ag 0, hcDAF12 ag 8.2*, hgDAF12 conf 9 and LXR ag 2 0.
For Cc1cc(/C=N/NC(=O)c2ccncc2)c(C)n1-c1cccc(C(F)(F)F)c1 the results were hcDAF12 agonist 0, ssDAF-12 act -1, SMARCA2 activ -2, hgDAF-12 ag 1 and DAX1 StAR inh -1.
`CC(C)c1ccc(OCc2nc(-c3ccccn3)no2)c(Br)c1` gave hcDAF12 agonist 7.6*, ssDAF-12 act 0.9*, SMARCA2 activ 1, hgDAF-12 ag 15*, DAX1 StAR inh 4.1*, LXR ag 1, hcDAF12 ag 7.0*, hgDAF12 conf 16* and LXR ag 2 1.
NC(=O)c1c(NC(=O)c2ccco2)sc2c1CCC2 was read as hcDAF12 agonist 6.7*, ssDAF-12 act 1.1*, SMARCA2 activ 3, hgDAF-12 ag 14*, DAX1 StAR inh 2, LXR ag 1, hcDAF12 ag 8.9*, hgDAF12 conf 17* and LXR ag 2 1.
Screening O=C(N/N=C/c1cccnc1)c1[nH]ncc1Br returned hcDAF12 agonist 6.8*, ssDAF-12 act 0, SMARCA2 activ 3, hgDAF-12 ag 13*, DAX1 StAR inh 1, LXR ag 0, hcDAF12 ag 1, hgDAF12 conf 5 and LXR ag 2 0.
Screening COc1ccccc1N1CCN(c2ncnc3n[nH]c(Br)c23)CC1 returned hcDAF12 agonist -3, ssDAF-12 act -2, SMARCA2 activ 1, hgDAF-12 ag -5 and DAX1 StAR inh -2.
Screening COc1ccc(C(=O)n2c(N)nc3ccccc32)cc1OC returned hcDAF12 agonist 1, ssDAF-12 act 0, SMARCA2 activ 3, hgDAF-12 ag 10 and DAX1 StAR inh 1.
Screening O=C(NC1=NCCS1)c1ccc(Cl)c(Cl)c1 returned hcDAF12 agonist 9.2*, ssDAF-12 act 1, SMARCA2 activ 6, hgDAF-12 ag 20*, DAX1 StAR inh 3, LXR ag 1, hcDAF12 ag 7.5*, hgDAF12 conf 18* and LXR ag 2 1.
For O=C(c1cc(F)ccc1F)N1CCCC(c2nc(-c3cccs3)no2)C1 (stereo unspecified) the results were hcDAF12 agonist -2, ssDAF-12 act -1, SMARCA2 activ 3, hgDAF-12 ag 5 and DAX1 StAR inh 1.
COC(=O)[C@H](C(C)C)N1Cc2nnn(Cc3ccccc3)c2-c2ccccc2S1(=O)=O was read as hcDAF12 agonist -3, ssDAF-12 act -1, SMARCA2 activ 2, hgDAF-12 ag 0 and DAX1 StAR inh -1.
`COC(=O)N(C)C[C@H]1OCc2cnnn2CCCC(=O)N([C@H](C)CO)C[C@@H]1C` gave hcDAF12 agonist 1, ssDAF-12 act 0, SMARCA2 activ -1, hgDAF-12 ag -3 and DAX1 StAR inh 0.
Screening CCC1=Nc2ccccc2NC2=C1C(=O)CCC2 returned hcDAF12 agonist 15*, ssDAF-12 act 2.6*, SMARCA2 activ 2, hgDAF-12 ag 14*, DAX1 StAR inh 4, LXR ag 0, hcDAF12 ag 7.9*, hgDAF12 conf 10 and LXR ag 2 0.
Cc1ccc(-c2cc(-c3ccccc3C)[nH]n2)c(O)c1 was read as hcDAF12 agonist 6.8*, ssDAF-12 act 1, SMARCA2 activ 3, hgDAF-12 ag 14*, DAX1 StAR inh 3, LXR ag 1, hcDAF12 ag 5, hgDAF12 conf 17* and LXR ag 2 1.
Screening Clc1ccc([C@H]2OC[C@@]3(CNCc4ccccn4)CS[C@H](c4ccc(Cl)cc4)N23)cc1 returned hcDAF12 agonist 1, ssDAF-12 act -1, SMARCA2 activ -1, hgDAF-12 ag 1 and DAX1 StAR inh 1.
For Fc1ccc(Nc2nc(-c3cccnc3)cs2)cc1 the results were hcDAF12 agonist 10*, ssDAF-12 act 1.1*, SMARCA2 activ 5, hgDAF-12 ag 17*, DAX1 StAR inh 1, LXR ag 1, hcDAF12 ag 10*, hgDAF12 conf 20* and LXR ag 2 1.
